Reference: publication PMC5540273 (PLoS ONE, 2017)

Tests used:
Conditions in all cases: concentration: 1 μM, replicates: in singlicate; n = 1
[1] = tested on: GRK7
[2] = tested on: GSK3A
[3] = tested on: GSK3B
[4] = tested on: T1, HASPIN
T1 construct: gene GSG2

[5] = tested on: HCK
[6] = tested on: HIPK1
[7] = tested on: HIPK2
[8] = tested on: HIPK3
[9] = tested on: HIPK4
[10] = tested on: HPK1
[11] = tested on: HUNK
[12] = tested on: ICK
[13] = tested on: IGF1R
[14] = tested on: T2, IKK-alpha
T2 construct: gene CHUK

[15] = tested on: T3, IKK-beta
T3 construct: gene IKBKB

[16] = tested on: T4, IKK-epsilon
T4 construct: gene IKBKE

[17] = tested on: INSRR
[18] = tested on: INSR
[19] = tested on: IRAK1
[20] = tested on: IRAK3
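Also: KINOMEscan kinase panel screen.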

SMILES | %Inh [1] [%] | %Inh [2] [%] | %Inh [3] [%] | %Inh [4] [%] | %Inh [5] [%] | %Inh [6] [%] | %Inh [7] [%] | %Inh [8] [%] | %Inh [9] [%] | %Inh [10] [%] | %Inh [11] [%] | %Inh [12] [%] | %Inh [13] [%] | %Inh [14] [%] | %Inh [15] [%] | %Inh [16] [%] | %Inh [17] [%] | %Inh [18] [%] | %Inh [19] [%] | %Inh [20] [%]
CN(C)CCN(C)C(=O)c1cc(-c2ccncc2)c(-c2ccc(Cl)c(O)c2)o1.Cl.Cl [SB-710397] | 0 | 0 | 14 | 53 | 14 | 0 | 0 | 16 | 0 | 46 | 38 | 10 | 7 | 44 | 35 | 34 | 0 | 0 | 56 | 0
Fc1cc(Cl)ccc1Nc1ccnc2cc(I)ccc12 [GW551191] | 0 | 26 | 3 | 0 | 0 | 0 | 0 | 0 | 0 | 35 | 45 | 1 | 6 | 1 | 11 | 19 | 0 | 0 | 32 | 11
COc1ccc(Nc2nccc(-c3cccc(NC(=O)c4cc5cc(F)ccc5[nH]4)c3)n2)cc1 [GSK1229782] | 0 | 31 | 0 | 39 | 0 | 0 | 46 | 0 | 36 | 65 | 8 | 0 | 17 | 21 | 13 | 0 | 0 | 0 | 25 | 42
Cc1cccc(-c2nc(Nc3ccc4[nH]ncc4c3)c3ccccc3n2)n1 [GW857175] | 4 | 14 | 21 | 68 | 0 | 0 | 20 | 35 | 3 | 54 | 0 | 17 | 0 | 6 | 17 | 21 | 0 | 9 | 9 | 3
Cc1cccc(-c2cc(Nc3ccncc3)c3ccccc3n2)n1 [GSK223675] | 0 | 17 | 12 | 0 | 0 | 0 | 0 | 5 | 0 | 12 | 0 | 11 | 0 | 0 | 0 | 36 | 0 | 14 | 15 | 0
Cc1cccc(-c2nc(C)cc(Nc3ccncc3)n2)n1 [GSK257997] | 0 | 27 | 17 | 31 | 0 | 0 | 0 | 7 | 0 | 34 | 7 | 0 | 5 | 0 | 13 | 12 | 0 | 3 | 0 | 0
O=C(O)COc1ncnc2cc(-c3ccc4[nH]ncc4c3)sc12 | 0 | 25 | 27 | 41 | 14 | 45 | 47 | 47 | 38 | 7 | 18 | 31 | 0 | 28 | 19 | 4 | 19 | 0 | 29 | 38
Cc1ccc(NC(=O)Nc2cc(C(C)(C)C)nn2-c2ccccc2)cc1 [GSK1014915] | 0 | 0 | 13 | 0 | 0 | 0 | 0 | 13 | 0 | 25 | 0 | 23 | 8 | 22 | 20 | 1 | 0 | 13 | 23 | 100
CS(=O)(=O)c1ccc(-c2nc3n(c2-c2ccncc2)CCC3)cc1 [SKF-105942] | 0 | 0 | 10 | 0 | 0 | 0 | 0 | 8 | 0 | 37 | 27 | 100 | 0 | 0 | 0 | 0 | 0 | 16 | 1 | 0
COc1cccc(-c2cc(-c3c[nH]nc3-c3ccccn3)ccn2)c1 [GW680338] | 0 | 3 | 8 | 23 | 0 | 11 | 10 | 22 | 21 | 25 | 71 | 0 | 6 | 2 | 0 | 0 | 0 | 0 | 13 | 0
